Holding throughout (test): DAPPL (digital affinity profiling via proximity ligation, sequencing); 10 mM Tris-HCl pH 7.5, 50 mM NaCl, 1 mM DTT, 4% glycerol, room temperature, 30 min; GST-TFs on glutathione beads, 16-mer random dsDNA library, 0.1% formaldehyde crosslink after washing; high values mean tight binding
Holding throughout (conditions): protein: recombinant; tags: N-terminal GST; dsDNA, one strand shown

In one experiment the target is T1, ERF (Homo sapiens, UniProt P50548 1-548).
T1 sequence: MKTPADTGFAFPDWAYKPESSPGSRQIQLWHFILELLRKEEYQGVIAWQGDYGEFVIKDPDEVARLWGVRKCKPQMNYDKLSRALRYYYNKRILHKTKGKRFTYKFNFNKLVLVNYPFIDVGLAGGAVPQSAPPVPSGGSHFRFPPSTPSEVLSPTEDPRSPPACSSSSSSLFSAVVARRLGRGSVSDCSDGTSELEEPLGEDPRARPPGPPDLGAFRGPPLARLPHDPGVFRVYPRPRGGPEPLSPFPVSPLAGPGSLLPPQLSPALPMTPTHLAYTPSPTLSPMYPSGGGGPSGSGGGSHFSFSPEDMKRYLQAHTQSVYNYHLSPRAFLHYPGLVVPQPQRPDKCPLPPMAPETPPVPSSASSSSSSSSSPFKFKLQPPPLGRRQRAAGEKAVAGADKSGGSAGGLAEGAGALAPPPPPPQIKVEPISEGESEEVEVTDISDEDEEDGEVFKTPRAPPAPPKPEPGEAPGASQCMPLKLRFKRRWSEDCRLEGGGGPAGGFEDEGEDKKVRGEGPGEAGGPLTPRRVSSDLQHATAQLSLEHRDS
In outline:
(§1)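 Human transcription factors carrying a GST fusion were produced in yeast, bound to glutathione beads, tagged with DNA barcodes and pooled together with a tag-only sample. Each pool was held with 200 nmole of a random double-stranded 16-mer DNA library in Tris/NaCl/DTT/glycerol buffer for 30 min at room temperature, then washed, crosslinked in 0.1% formaldehyde, proximity-ligated with BsaI/T4 ligase (1 h, 37 °C), PCR-amplified and sequenced on an Illumina NextSeq500. Binding signal is the read frequency of each hexamer for a given factor divided by its frequency in the tag-only sample.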

For the next experiment, the target named is T2, ETV3L (Homo sapiens, UniProt Q6ZN32 1-361).
T2 sequence: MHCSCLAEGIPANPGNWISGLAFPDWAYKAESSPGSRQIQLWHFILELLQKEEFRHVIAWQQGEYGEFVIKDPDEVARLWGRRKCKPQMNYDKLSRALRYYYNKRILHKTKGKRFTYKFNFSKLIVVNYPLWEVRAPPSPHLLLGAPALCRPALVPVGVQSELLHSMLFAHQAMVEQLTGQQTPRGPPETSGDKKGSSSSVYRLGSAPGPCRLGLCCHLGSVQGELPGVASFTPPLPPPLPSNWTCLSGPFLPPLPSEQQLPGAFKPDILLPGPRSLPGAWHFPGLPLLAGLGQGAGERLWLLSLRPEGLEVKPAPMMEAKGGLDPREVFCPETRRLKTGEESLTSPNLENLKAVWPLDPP
In short, it runs like this: as §1

A further experiment concerns the target T3, ETS2 (Homo sapiens, UniProt P15036 1-469).
T3 sequence: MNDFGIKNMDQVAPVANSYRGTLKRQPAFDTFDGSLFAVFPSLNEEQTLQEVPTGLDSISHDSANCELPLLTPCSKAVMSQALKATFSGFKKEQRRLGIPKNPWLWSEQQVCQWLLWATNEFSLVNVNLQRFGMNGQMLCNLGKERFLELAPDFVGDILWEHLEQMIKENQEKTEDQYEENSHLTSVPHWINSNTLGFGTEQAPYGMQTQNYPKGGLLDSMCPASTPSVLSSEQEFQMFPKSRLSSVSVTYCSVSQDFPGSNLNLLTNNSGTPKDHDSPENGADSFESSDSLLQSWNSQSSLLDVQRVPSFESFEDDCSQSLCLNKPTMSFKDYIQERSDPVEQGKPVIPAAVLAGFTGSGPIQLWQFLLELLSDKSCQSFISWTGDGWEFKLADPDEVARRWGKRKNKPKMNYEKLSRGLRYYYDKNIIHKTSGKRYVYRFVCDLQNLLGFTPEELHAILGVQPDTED
In outline:
as §1

A further experiment has as its target T4, SPDEF (Homo sapiens, UniProt O95238 1-335).
T4 sequence: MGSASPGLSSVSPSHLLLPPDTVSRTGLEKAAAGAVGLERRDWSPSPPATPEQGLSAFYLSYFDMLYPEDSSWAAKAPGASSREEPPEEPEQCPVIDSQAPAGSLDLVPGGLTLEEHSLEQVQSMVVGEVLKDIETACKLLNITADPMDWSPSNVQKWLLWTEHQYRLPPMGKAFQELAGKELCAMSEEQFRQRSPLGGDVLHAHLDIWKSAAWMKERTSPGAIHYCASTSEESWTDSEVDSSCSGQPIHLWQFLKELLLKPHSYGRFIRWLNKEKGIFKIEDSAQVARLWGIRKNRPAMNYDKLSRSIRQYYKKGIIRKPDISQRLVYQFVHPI
In short, it runs like this: as §1

Another experiment has as its target T5, ETV7 (Homo sapiens, UniProt Q9Y603 1-341).
T5 sequence: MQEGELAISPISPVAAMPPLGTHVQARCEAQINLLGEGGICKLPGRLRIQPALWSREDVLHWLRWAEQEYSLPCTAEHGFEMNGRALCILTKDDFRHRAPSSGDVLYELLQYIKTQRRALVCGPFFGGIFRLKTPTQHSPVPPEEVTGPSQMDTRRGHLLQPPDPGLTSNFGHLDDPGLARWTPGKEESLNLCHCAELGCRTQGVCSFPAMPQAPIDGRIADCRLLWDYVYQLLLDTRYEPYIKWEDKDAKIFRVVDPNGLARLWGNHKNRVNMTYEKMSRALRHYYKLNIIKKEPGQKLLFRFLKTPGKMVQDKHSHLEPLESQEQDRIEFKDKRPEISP
In outline: as §1

Another experiment has as its target T6, ELF5 (Homo sapiens, UniProt Q9UKW6-2 1-255).
T6 sequence: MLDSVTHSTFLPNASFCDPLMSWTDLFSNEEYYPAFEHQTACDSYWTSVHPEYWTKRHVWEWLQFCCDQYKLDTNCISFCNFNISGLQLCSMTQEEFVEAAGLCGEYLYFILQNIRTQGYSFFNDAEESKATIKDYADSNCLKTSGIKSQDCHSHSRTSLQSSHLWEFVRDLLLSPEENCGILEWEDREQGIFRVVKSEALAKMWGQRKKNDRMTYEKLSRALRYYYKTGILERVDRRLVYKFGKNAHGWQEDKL
In outline: as §1

Another experiment has as its target T7, ETV3 (Homo sapiens, UniProt P41162-2 1-143).
T7 sequence: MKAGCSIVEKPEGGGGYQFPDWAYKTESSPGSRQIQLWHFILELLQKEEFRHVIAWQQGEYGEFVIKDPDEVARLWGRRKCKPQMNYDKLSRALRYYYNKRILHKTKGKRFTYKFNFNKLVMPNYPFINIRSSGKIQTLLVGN
In short, it runs like this:
as §1

The next experiment concerns the target ETV6 (Homo sapiens, UniProt P41212 1-452). In outline: as §1

ETV6, sequence (P41212 whole entry): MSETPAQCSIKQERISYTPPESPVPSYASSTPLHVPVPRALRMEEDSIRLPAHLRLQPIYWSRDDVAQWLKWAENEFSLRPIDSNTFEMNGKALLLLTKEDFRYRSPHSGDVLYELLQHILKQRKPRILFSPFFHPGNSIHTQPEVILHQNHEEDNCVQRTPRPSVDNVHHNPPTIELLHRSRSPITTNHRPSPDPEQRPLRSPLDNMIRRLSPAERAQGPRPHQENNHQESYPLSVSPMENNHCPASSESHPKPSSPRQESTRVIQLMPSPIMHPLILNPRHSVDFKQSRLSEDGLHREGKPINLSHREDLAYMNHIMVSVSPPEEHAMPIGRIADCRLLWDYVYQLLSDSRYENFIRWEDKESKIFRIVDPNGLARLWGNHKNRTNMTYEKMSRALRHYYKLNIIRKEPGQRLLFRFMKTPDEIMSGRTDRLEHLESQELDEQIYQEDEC

Regarding TCTTCG, the binding signal with ERF is 1.45 fold enrichment (6-mer frequency, TF over GST control); with ETV3L it was 1.48 fold enrichment (6-mer frequency, TF over GST control); in the experiment with ETS2, 1.55 fold enrichment (6-mer frequency, TF over GST control); with SPDEF, 1.49 fold enrichment (6-mer frequency, TF over GST control); in the experiment with ETV7, 1.46 fold enrichment (6-mer frequency, TF over GST control); with ELF5, 1.4 fold enrichment (6-mer frequency, TF over GST control). For the same sequence, the binding signal in the experiment with ETV3 was 1.49 fold enrichment (6-mer frequency, TF over GST control); in the experiment with ETV6, 1.36 fold enrichment (6-mer frequency, TF over GST control).

Regarding TTCAAA, the binding signal is 1.26 fold enrichment (6-mer frequency, TF over GST control) with ERF; 1.27 fold enrichment (6-mer frequency, TF over GST control) with ETV3L; 1.25 fold enrichment (6-mer frequency, TF over GST control) with ETS2; 1.23 fold enrichment (6-mer frequency, TF over GST control) with SPDEF; 1.19 fold enrichment (6-mer frequency, TF over GST control) in the experiment with ETV7; 1.21 fold enrichment (6-mer frequency, TF over GST control) with ELF5. Moreover, the binding signal with ETV3 is 1.23 fold enrichment (6-mer frequency, TF over GST control); with ETV6 it was 1.27 fold enrichment (6-mer frequency, TF over GST control).

Take CTAATC: the binding signal with ERF was 1.31 fold enrichment (6-mer frequency, TF over GST control); in the experiment with ETV3L it was 1.34 fold enrichment (6-mer frequency, TF over GST control); with ETS2 it was 1.32 fold enrichment (6-mer frequency, TF over GST control); with SPDEF, 1.34 fold enrichment (6-mer frequency, TF over GST control); in the experiment with ETV7, 1.41 fold enrichment (6-mer frequency, TF over GST control); in the experiment with ELF5, 1.33 fold enrichment (6-mer frequency, TF over GST control). For the same sequence, the binding signal with ETV3 is 1.32 fold enrichment (6-mer frequency, TF over GST control); in the experiment with ETV6, 1.35 fold enrichment (6-mer frequency, TF over GST control).

Take CCAACT: the binding signal is 1.13 fold enrichment (6-mer frequency, TF over GST control) in the experiment with ERF; 1.21 fold enrichment (6-mer frequency, TF over GST control) with ETV3L; 1.24 fold enrichment (6-mer frequency, TF over GST control) in the experiment with ETS2; 1.27 fold enrichment (6-mer frequency, TF over GST control) with SPDEF; 1.2 fold enrichment (6-mer frequency, TF over GST control) with ETV7; 1.17 fold enrichment (6-mer frequency, TF over GST control) in the experiment with ELF5. Further, the binding signal was 1.17 fold enrichment (6-mer frequency, TF over GST control) in the experiment with ETV3 and 1.18 fold enrichment (6-mer frequency, TF over GST control) in the experiment with ETV6.

Regarding CTGACT, the binding signal is 1.33 fold enrichment (6-mer frequency, TF over GST control) in the experiment with ERF; 1.22 fold enrichment (6-mer frequency, TF over GST control) with ETV3L; 1.42 fold enrichment (6-mer frequency, TF over GST control) with ETS2; 1.22 fold enrichment (6-mer frequency, TF over GST control) with SPDEF; 1.33 fold enrichment (6-mer frequency, TF over GST control) with ETV7; 1.32 fold enrichment (6-mer frequency, TF over GST control) with ELF5. Also, the binding signal in the experiment with ETV3 was 1.28 fold enrichment (6-mer frequency, TF over GST control); in the experiment with ETV6 it was 1.24 fold enrichment (6-mer frequency, TF over GST control).

TCGATT: the binding signal was 1.01 fold enrichment (6-mer frequency, TF over GST control) with ERF; 1.06 fold enrichment (6-mer frequency, TF over GST control) with ETV3L; 1.16 fold enrichment (6-mer frequency, TF over GST control) with ETS2; 1.05 fold enrichment (6-mer frequency, TF over GST control) in the experiment with SPDEF; 1.04 fold enrichment (6-mer frequency, TF over GST control) in the experiment with ETV7; 1.03 fold enrichment (6-mer frequency, TF over GST control) with ELF5. Further, the binding signal with ETV3 is 1.01 fold enrichment (6-mer frequency, TF over GST control); with ETV6 it was 1.04 fold enrichment (6-mer frequency, TF over GST control).

Consider TCTATC, for which the binding signal was 1.37 fold enrichment (6-mer frequency, TF over GST control) with ERF; 1.27 fold enrichment (6-mer frequency, TF over GST control) with ETV3L; 1.16 fold enrichment (6-mer frequency, TF over GST control) with ETS2; 1.27 fold enrichment (6-mer frequency, TF over GST control) in the experiment with SPDEF; 1.27 fold enrichment (6-mer frequency, TF over GST control) with ETV7; 1.24 fold enrichment (6-mer frequency, TF over GST control) with ELF5. The binding signal with ETV3 is 1.2 fold enrichment (6-mer frequency, TF over GST control); in the experiment with ETV6, 1.32 fold enrichment (6-mer frequency, TF over GST control).

The values above are taken from publication PMC7862700, “An all-to-all approach to the identification of sequence-specific readers for epigenetic DNA modifications on cytosine”.
